FBW7 activator = activators of human E3 ligase FBW7. Q969H0. 650,000 tested, 0.13% active. AlphaScreen FBW7–phospho-cyclin E peptide binding, activator screen. normalized activity (activation), % at 26.1 µM; in the data active means normalized activity above about 1.9%;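 further: purified mutant Fbw7 with reduced substrate affinity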
Target sequence (Q969H0 whole entry, looked up): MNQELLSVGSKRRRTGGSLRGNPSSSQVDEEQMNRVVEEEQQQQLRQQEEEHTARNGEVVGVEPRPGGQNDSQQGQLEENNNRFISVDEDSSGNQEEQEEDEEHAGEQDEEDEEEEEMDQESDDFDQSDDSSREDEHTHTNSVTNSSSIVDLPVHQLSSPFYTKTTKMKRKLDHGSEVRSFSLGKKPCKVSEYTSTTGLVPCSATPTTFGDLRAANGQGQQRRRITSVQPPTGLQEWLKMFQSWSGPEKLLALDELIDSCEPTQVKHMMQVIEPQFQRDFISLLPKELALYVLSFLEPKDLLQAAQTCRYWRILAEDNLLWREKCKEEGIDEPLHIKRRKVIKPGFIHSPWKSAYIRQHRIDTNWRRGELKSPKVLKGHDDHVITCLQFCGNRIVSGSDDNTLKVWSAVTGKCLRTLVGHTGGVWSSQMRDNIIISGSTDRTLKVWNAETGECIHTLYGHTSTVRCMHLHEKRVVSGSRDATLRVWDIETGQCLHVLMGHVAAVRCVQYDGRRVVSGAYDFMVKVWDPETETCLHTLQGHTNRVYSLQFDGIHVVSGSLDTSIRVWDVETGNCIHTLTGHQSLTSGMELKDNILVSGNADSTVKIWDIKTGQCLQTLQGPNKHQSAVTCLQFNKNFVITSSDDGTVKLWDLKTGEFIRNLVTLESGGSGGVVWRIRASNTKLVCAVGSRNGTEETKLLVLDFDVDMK
GPR151 activ = activates the human receptor GPR151; activation, % at 11.2 µM; PathHunter beta-arrestin GPR151 cells, luminescence; 650,000 tested, 1% active; Q8TDV0; in the data active means activation above about 4.9%
MITF primary = human MITF inhibition, primary screen. O75030. AlphaScreen MITF homodimerization, bead proximity signal. inhibition, % at 2.6 µM. 650,000 tested, 0.91% active. AID 1259374; in the data active means inhibition above about 50%
TEAD-YAP inh = TEAD-YAP interaction inhibition; HEK-TIYL cells, TEAD-Gal4/YAP UAS-luciferase luminescence; inhibition, % at 9.12 µM; AID 1259422; 640,000 tested, 1.4% active; in the data active means inhibition above about 32%
GPR151 conf act = confirmation of human GPR151 activators; shares compounds with GPR151 activ; GPR151 PathHunter beta-arrestin cells, luminescence, 90 min; % of EA-reagent control over plate median; activation, % at 11.2 µM; 6,700 tested, under 10 active; AID 1508609;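 active means mean percent activation across replicates above the confirmation screen cutoff of 4.91%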
GPR119 ag = GPR119 activation, counter-screen for GPR151 activators. activation, % at 11.2 µM. AID 1508611. shares compounds with GPR151 activ. GPR119 PathHunter beta-arrestin cells, luminescence, 90 min; 0 = compound-well median, 100 = enzyme-acceptor control. 6,700 tested, 0.3% active;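 active means mean percent activation in the counterscreen above 29.09%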;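 further: counterscreen on off-target GPR119 to flag nonselective hits from the GPR151 activator screen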
Each line names hits and unclear results; the compound was inactive in the other large screens (follow-up assays come after a bar, where shown); ! = repeats disagree. Rows were chosen to be rich in hits. Some 3.5% of all compounds tested hit in one or more screens of this group.

CC1CCCC(NS(=O)(=O)c2ccc(F)c(C(=O)Nc3cc(Cl)ccc3Cl)c2)C1C (stereo not drawn)	GPR151 activ 7.3 | GPR151 conf act inactive | GPR119 ag inactive
Cc1nc2c(C(=O)O)c[nH]n2c(=O)c1Cc1ccc(Cl)cc1	none
CCOc1cccc2cc(-c3csc(Nc4ccccc4C(F)(F)F)n3)c(=O)oc12	GPR151 activ 8.1 | GPR151 conf act inactive | GPR119 ag inactive
CC(=O)NC(=O)CSc1nc2ccc([N+](=O)[O-])cc2[nH]1	none
c1ccc2c(c1)n(CCN1CCCCC1)c1ncnn21	none
O=C1NC(=O)C(=Cc2ccc(OCc3ccccc3)c(C(=O)O)c2)C(=O)N1	GPR151 activ 5.6 | GPR151 conf act inactive | GPR119 ag inactive
CC(C(=O)NCCc1cccc2ccccc12)N1C(=O)c2ccccc2C1=O (stereo not drawn)	none
COc1ccccc1CN1CCC(C)CC1	none
COCCCNc1nc2nonc2nc1N1CCCC(CN2CCCC2)C1 (stereo not drawn)	none
COc1cc(S(=O)(=O)N(Cc2cccs2)C2CCCC2)ccc1-n1cnnn1	none
Cc1cccc(C(=O)N2CC(C)CC(C)C2)c1 (stereo not drawn)	GPR151 activ 5.6 | GPR151 conf act inactive | GPR119 ag inactive
COc1cc(OC)cc(C(=O)Nc2ccc(Cc3ccncc3)cc2)c1	none
O=C(COC(=O)c1ccccc1)c1ccc2ccccc2c1	GPR151 activ 5.4 | GPR151 conf act inactive | GPR119 ag inactive
CCCNc1nc(-c2c(C)nn(C)c2C)nc2c1ncn2-c1ccsc1	none
N/C(=N/OCc1ccc(Cl)c(Cl)c1)c1nonc1N	GPR151 activ 8.7 | GPR151 conf act inactive | GPR119 ag inactive
O=C(CSc1ccc(F)cc1)Nc1nc(-c2ccc(F)cc2)cs1	GPR151 activ 7.7 | GPR151 conf act inactive | GPR119 ag inactive
Cc1ccc(NC2=C([N+](=O)[O-])CS(=O)(=O)C2)cc1	GPR151 activ 6.5 | GPR151 conf act inactive | GPR119 ag inactive
CCOC(=O)c1sc2nc(SCc3ccccc3Cl)n(CCc3ccc(OC)c(OC)c3)c(=O)c2c1C	none
CC(=O)Nc1cnc2cnc(-c3ccc(C(C)C)cc3)cn12	GPR151 activ 5.2 | GPR151 conf act inactive | GPR119 ag inactive
CCCNc1cc(Nc2ncccn2)nc(N)n1	none
Cc1cccc(C)c1-n1c(=S)sc2c(=O)n(-c3ccccc3)c(SCC(=O)c3ccccc3)nc21	GPR151 activ 6.1 | GPR151 conf act inactive | GPR119 ag inactive
CCCc1nnc(SCc2ccc(Br)cc2)n1N	GPR151 activ 8.4 | GPR151 conf act inactive | GPR119 ag inactive
CCCCOc1ccccc1C1C(C(=O)OC)=CN(Cc2ccc(F)cc2)C=C1C(=O)OC	none
Nc1c(C(=O)c2ccc(Br)cc2)sc2nc(N3CCCCC3)c3c(c12)CCCC3	none
CCOc1ccc(Nc2nc(-c3ccccn3)cs2)cc1	none
Cc1sc2nc(SCC(=O)N3CCCCC3C)nc(N)c2c1C (stereo not drawn)	GPR151 activ 11 | GPR151 conf act inactive | GPR119 ag inactive
O=C(O)c1cccc([N+](=O)[O-])c1C(=O)Nc1cccc(Cl)c1Cl	GPR151 activ 7.6 | GPR151 conf act inactive | GPR119 ag inactive
CN1C(=O)/C(=C2\SC(=S)N(c3ccc(C(=O)O)cc3)C2=O)c2ccccc21	GPR151 activ 5.6 | GPR151 conf act inactive | GPR119 ag inactive
CCOC(=O)c1c(NC(=O)c2cccc(S(=O)(=O)N3CCOCC3)c2)sc(C(C)=O)c1C	none
COc1ccc(C2C(C(=O)NCC3COc4ccccc4O3)c3ccccc3C(=O)N2c2ccc(OC)cc2)cc1 (stereo not drawn)	GPR151 activ 7.2 | GPR151 conf act inactive | GPR119 ag inactive
O=C(c1c(F)cccc1F)N1CCN(Cc2cc3cccc4c3n(c2=O)CCC4)CC1	none
COc1cccc(/C=N/Nc2nnc(C)n2N)c1O	none
COc1ccc(NC(=O)CC2C(=O)N(c3ccc(Cl)cc3)C(=S)N2CCCN2CCOCC2)cc1 (stereo not drawn)	GPR151 activ 5.0 | GPR151 conf act inactive | GPR119 ag inactive
COCCn1c(SCc2cccc(Cl)c2)nc2c([nH]c3ccccc32)c1=O	GPR151 activ 11 | GPR151 conf act inactive | GPR119 ag inactive
CCCN1C(=O)NC2C1NC(=O)N2CCC (stereo not drawn)	none
Cc1nnc(SCC(=O)N2CCN(c3ccccc3)CC2)s1	GPR151 activ 6.4 | GPR151 conf act inactive | GPR119 ag inactive
O=C(NC1(C(F)(F)F)NC(=O)N(c2ccc(F)cc2)C1=O)c1ccncc1 (stereo not drawn)	GPR151 activ 13 | GPR151 conf act inactive | GPR119 ag inactive
CC(=O)NC1C(Oc2cc(C)ccc2C)OC2COC(C)(C)OC2C1O (stereo not drawn)	GPR151 activ 13 | GPR151 conf act inactive | GPR119 ag inactive
Cc1ncn(-c2ccc(Nc3ncc4cccc(-c5ccccc5)c4n3)cc2)n1	none
COc1cccc(NC(=O)CSc2nc3ccccc3c3nc(CCc4c[nH]c5ccccc45)nn23)c1	none
CCCNC(=O)C1CCN(C(=O)c2cc3sccc3n2C)CC1	none
N=C1C(c2nc3ccccc3[nH]2)=C(O)CN1CCc1ccccc1	GPR151 activ 5.3 | GPR151 conf act inactive | GPR119 ag inactive
Cc1ccccc1C(=O)Nc1nn2c(-c3ccccc3)nnc2s1	none
Oc1ccc(CCNc2nc(NCc3ccc4c(c3)OCO4)nc3c2ncn3C2CCCCC2)cc1	GPR151 activ 17 | GPR151 conf act inactive | GPR119 ag inactive
CN1CCN(CCCNC(=O)CCCNC(=O)Cn2cnc3sc4c(c3c2=O)CCCC4)CC1	GPR151 activ 6.0 | GPR151 conf act inactive | GPR119 ag inactive
Cc1cc(Nc2cc(F)ccc2C)n2nc(C)nc2n1	GPR151 activ 7.1 | GPR151 conf act inactive | GPR119 ag inactive
O=C(NCC1CCCN(S(=O)(=O)/C=C/c2ccccc2)C1)c1cc2ccccc2[nH]1 (stereo not drawn)	none
O=C(NC1CCCCC1)[C@H]1C=CCN1C(=O)C1CC1	GPR151 activ 7.4 | GPR151 conf act inactive | GPR119 ag inactive
Cc1ccc(-n2ncc3c(SCC(=O)NC(C)(C)C)ncnc32)c(C)c1	GPR151 activ 7.2 | GPR151 conf act inactive | GPR119 ag inactive
CC1=C(C(=O)Nc2ccccc2)C(c2ccco2)C(C#N)=C(SCC(=O)Nc2ccc(F)cc2)N1 (stereo not drawn)	GPR151 activ 5.9 | GPR151 conf act inactive | GPR119 ag inactive
CCOC(=O)c1c(NC(=O)COc2cccc(C(F)(F)F)c2)sc(C(C)=O)c1C	none
CC(=O)N1c2ccc(S(=O)(=O)N3CCCC3C(=O)Nc3nc(C)cs3)cc2CC1C (stereo not drawn)	GPR151 activ 5.0 | GPR151 conf act inactive | GPR119 ag inactive
O=C(N/N=C/c1ccncc1)c1cc2ccccc2cc1O	GPR151 activ 5.0 | GPR151 conf act inactive | GPR119 ag inactive
O=C(NCC1CCCN(C(=O)C2(c3ccccc3)CC2)C1)c1ccc(F)cc1 (stereo not drawn)	none

High-throughput results: PubChem BioAssay, The Scripps Research Institute Molecular Screening Center
